Screening data deposited in PubChem BioAssay by National Center for Advancing Translational Sciences (NCATS).
The list is not random: actives were taken first. Their share in the collection is about 15%.
RORg inh – qHTS for inhibitors of ROR gamma transcriptional activity; Potency, µM (titrated, usually from 53.6 µM), for inactives: at the top dose activity change, negative = inhibition, most hits filed as inhibitors; Nuclear receptor ROR-gamma (Mus musculus), P51450; 5.4% of 310,000 active; AID 2551, 2010; Drosophila S2 Gal4-RORgamma UAS-luciferase reporter, 20 h; also: nearly all actives have a fitted effect of over 60% in size
Target sequence (P51450 whole entry, looked up, the tested form may be a part): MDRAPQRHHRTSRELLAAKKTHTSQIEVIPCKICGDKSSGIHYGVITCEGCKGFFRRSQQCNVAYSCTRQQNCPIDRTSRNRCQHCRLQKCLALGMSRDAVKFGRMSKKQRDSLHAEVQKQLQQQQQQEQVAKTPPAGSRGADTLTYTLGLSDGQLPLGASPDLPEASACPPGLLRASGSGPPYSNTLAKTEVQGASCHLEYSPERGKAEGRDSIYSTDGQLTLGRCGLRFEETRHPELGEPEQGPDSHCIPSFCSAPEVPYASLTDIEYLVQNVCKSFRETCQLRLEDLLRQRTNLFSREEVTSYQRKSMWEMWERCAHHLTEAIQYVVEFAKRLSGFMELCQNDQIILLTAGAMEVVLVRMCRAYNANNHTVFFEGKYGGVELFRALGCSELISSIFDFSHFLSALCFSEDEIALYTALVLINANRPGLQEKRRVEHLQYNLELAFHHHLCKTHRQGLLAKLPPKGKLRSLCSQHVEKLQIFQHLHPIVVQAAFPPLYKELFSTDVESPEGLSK
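A Gal4/UAS one-hybrid system in insect cells: metallothionein-promoter Gal4–ROR gamma fusion plus Photinus luciferase reporter. Copper sulfate 700 uM final, 20 hr ambient incubation, luminescent detection after 10 min with reagent.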
ELG1 DNA repair – qHTS screen for small molecules that inhibit ELG1-dependent DNA repair in human embryonic kidney (HEK293T) cells expressing luciferase-tagged ELG1. HEK293T ELG1-luciferase reporter, luminescence, 16 h; DNA damage induced by 5-fluorouridine. Potency, µM (series often up to 46.1 µM), for the others: top-dose activity change, negative = inhibition, hits mostly inhibitors. 2.3% of 330,000 active. AID 504467, 2011; also: nearly all actives have a fitted effect of over 55% in size
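Overnight (16 hr) co-exposure of 2,000 cells/well to 5-fluorouridine and compound at 37 °C preceded detection. Luciferase was quantified via ONE-Glo luminescence; loss of signal denotes inhibition.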
TDP1 cell noCPT – qHTS for Inhibitors of human tyrosyl-DNA phosphodiesterase 1 (TDP1): qHTS in cells in absence of CPT; DT40 Tdp1-/- hTDP1 cells, no CPT, ATP luminescence, 48 h; Potency, µM (highest dose often 46.2 µM), for the others: top-dose activity change, negative = growth inhibition, usual class: inhibitors; 15% of 420,000 active; also: nearly all actives have a fitted effect of over 55% in size
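Stably hTDP1-transfected Tdp1-null chicken DT40 cells were treated with library compounds minus camptothecin and grown for at least 48 hr at 37 °C, after which cellular ATP was quantified by luminescence.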
VP16 counter – VP16 counterscreen qHTS for inhibitors of ROR gamma transcriptional activity; 3.5% of 310,000 active; Potency, µM (series often up to 53.6 µM), without a hit: top-dose activity, negative = inhibition, hits mostly inhibitors; Drosophila S2 Gal4-VP16 UAS-luciferase, luminescence, 20 h;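 also: Gal4-VP16 expression switched on by copper sulfate through the metallothionein promoter; nearly all actives have a fitted effect of over 50% in size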
12-LOX inh – Primary qHTS assay for inhibitors of human arachidonate 12S-lipoxygenase (ALOX12): Round 2. Polyunsaturated fatty acid lipoxygenase ALOX12 (Homo sapiens), P18054. Potency, µM (top dose mostly 108 µM), without a hit: at the top dose activity change, negative = inhibition, actives largely listed as inhibitors. purified 12hLO, xylenol orange hydroperoxide absorbance. 1.1% of 580,000 active
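Hydroperoxide product was detected by ferrous iron/xylenol orange as the 573 to 405 nm absorbance ratio. Arachidonic acid at 40 uM (final) was turned over for 30 min at room temperature by 150 nM human 12hLO, pH 7.0 Hepes buffer, after 15 min compound preincubation.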
TDP1 cell CPT – qHTS for Inhibitors of human tyrosyl-DNA phosphodiesterase 1 (TDP1): qHTS in cells in presence of CPT. chicken DT40 Tdp1-/-;hTDP1 cells + 20 nM CPT, ATP luminescence, 48 h. Potency, µM (series often up to 46.2 µM), without a hit: at the highest dose activity change, negative = growth inhibition, most hits filed as inhibitors. 12% of 420,000 active. AID 686979, 2013; also: nearly all actives have a fitted effect of over 55% in size
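Chicken DT40 Tdp1-/- cells stably complemented with human TDP1 were seeded at 400 cells/well in medium containing 20 nM camptothecin, exposed to pin-transferred compounds, and grown at 37 °C for at least 48 hr. Viability was read as ATP luminescence.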
* hit, by the source's call; ? = inconclusive; nt = not tested or not shown; [ ] = another dose, or the depositor's remark. Calls follow the shape of the dose curve; as a rule, active = well fitted curve in the direction sought with a large enough effect; inconclusive = small, poorly fitted or top-dose-only effect, or another doubt; inactive = no such curve, though single readings can be large; an effect the other way counts as inactive or inconclusive. % is scaled to controls: 0 for no effect and ±100 for the full control effect; potency is read from the fitted curve at half-maximal effect.

SMILES	RORg inh	ELG1 DNA repair	TDP1 cell noCPT	VP16 counter	12-LOX inh	TDP1 cell CPT
Cc1cc(C(F)(F)F)nn1CC(=O)NCCc1ncc(C)n1CC1CC1	nt	nt	nt	nt	46.2%	nt
CCCCc1ccc(-c2cc(C(=O)NC3CCCC3)c3cc(Br)ccc3n2)cc1	nt	nt	nt	nt	11.5%	nt
C=C(C)CN(CC)C(=O)c1ccc(OC2CCN(S(=O)(=O)N(C)C)CC2)cc1	?	?	?	-11.3%	3.2%	?
COc1ccc(-c2ccc(SC)nn2)cc1	10µM*	?	?	?	37.3%	-28.9%
CCn1nnc(-c2ccccc2NC(=O)c2cc(OC)cc(OC)c2)n1	21.3%	?	?	-5.4%	22.4%	?
COc1ccc(CNC(=O)CCCCCNc2nc(=S)[nH]c3ccccc23)cc1	?	?	10.3µM*	-3.0%	-8.3%	?
CC(C)c1noc(-c2cccn3c(CNC(=O)c4cccnc4)nnc23)n1	nt	nt	nt	nt	14.8%	nt
O=C(NC1CCCC1)c1c[nH]c2ccc(S(=O)(=O)Nc3cccc(C(F)(F)F)c3)cc2c1=O	nt	nt	20.6µM*	nt	?	?
Cc1ccc(NC(=O)CC2CC3CCC2C3)c(Br)c1 (configuration not stated)	nt	nt	nt	nt	-31.6%	nt
O=C(CN1C(=O)NC(c2ccc(Cl)cc2)C2=C1COC2=O)Nc1ccc(Cl)cc1F (configuration not stated)	nt	nt	nt	nt	8.91µM*	nt
NC(Cc1ccc(C(F)(F)F)cc1)c1csc(Nc2ccccn2)n1 (configuration not stated)	nt	nt	?	nt	15.5%	?
Cc1ccc(S(=O)(=O)CCC(=O)OCC(=O)c2ccc3c(c2)-c2ccccc2C3)cc1	nt	nt	nt	nt	14.7%	nt
Cc1ccc2cc3cc(C(=O)NC4CCCCC4)sc3nc2c1	nt	nt	nt	nt	35.7%	nt
CCOc1ccc(C(=O)N2CCC[C@H]2c2nc(-c3ccccc3)no2)cc1	nt	nt	nt	nt	-0.9%	nt
COc1ccccc1NC(=O)CC(c1ccc(OC(C)C)cc1)c1ccccc1OC (configuration not stated)	-6.9%	8.2µM*	20.6µM*	-8.7%	1.3%	16.4µM*
O=C(O)C[C@@H]1CCN(C(=O)C2CCCC2)C[C@@H]1CCN(CCN1CCOCC1)c1ccccc1	nt	nt	nt	nt	49.8%	nt
CC(C)CNC(=O)c1nc(-c2ccc3cc[nH]c3c2)no1	nt	nt	nt	nt	-6.0%	nt
Cc1cccc(N2CCN(c3c4c(nc5nncn35)CCC4)CC2)c1C	nt	nt	?	nt	-21.6%	-29.2%
Cc1ccc(CNC(=O)C2CCN(C(=O)c3ncn4c3COC(c3ccccc3)C4)CC2)cc1 (configuration not stated)	nt	nt	nt	nt	34.9%	nt
Cc1ccsc1C(=O)N1CCC(c2noc(-c3cnccn3)n2)C1 (configuration not stated)	nt	nt	nt	nt	6.7%	nt
CN(Cc1ccccc1)C(=S)NC(=O)c1ccc(-c2ccccc2)cc1	0.282µM*	?	4.61µM*	0.0891µM*	-10.7%	4.61µM*
O=C(CCl)N1CCCC1c1ccc2c(c1)OCCO2 (configuration not stated)	4.47µM*	?	1.16µM*	?	-18.3%	0.731µM*
COc1ccc(Cl)cc1Nc1ncnc2c1c(-c1ccccc1)cn2-c1cccc(C(F)(F)F)c1	nt	nt	nt	nt	22.4%	nt
COc1ccccc1C(CNc1nc(C(F)(F)F)nc2ccccc12)N(C)C (configuration not stated)	27.1%	4.0%	20.6µM*	-12.3%	-4.9%	?
CCC(C(=O)Nc1cc(-c2nc3cccnc3s2)ccc1C)c1ccccc1 (configuration not stated)	nt	nt	20.6µM*	nt	4.7%	?
SMILES	RORg inh	ELG1 DNA repair	TDP1 cell noCPT	VP16 counter	12-LOX inh	TDP1 cell CPT
CCOC(=O)c1c(NC(=O)c2ccccc2Br)sc2c1CCc1ccccc1-2	0.0%	-26.1%	18.4µM*	-2.8%	?	?
CCCc1nc(C)c(CNC2CCN(C(=O)c3ccccc3)CC2)s1	nt	nt	nt	nt	-15.3%	nt
CCn1c(SCC(=O)Nc2oc(-c3ccccc3)c(-c3ccccc3)c2C#N)nnc1-c1ccncc1	1.5%	-13.5%	?	-11.6%	10.0%	13µM*
O=C(CCCn1c(=S)[nH]c2ccc(Br)cc2c1=O)N1CCN(c2ccccn2)CC1	7.08µM*	18.4µM*	?	?	-3.7%	?
Cc1ccc2nc(-c3ccc(NC(=O)COC(=O)c4ccc([N+](=O)[O-])o4)cc3)sc2c1	0.1µM*	?	-23.3%	5.01µM*	-25.7%	-28.2%
COc1ccc(CCNC(=O)CCCCCNc2nc(=S)[nH]c3ccccc23)cc1OC	?	?	18.4µM*	?	-4.7%	?
Cc1onc(-c2ccccc2Cl)c1C(=O)Nc1cccc(-c2cn3cccnc3n2)c1	16.7%	?	16.4µM*	-13.3%	nt	?
COc1ccc(NC(=O)CN(C)C2CCCCC2)cc1Cl	18.4%	-3.1%	-23.9%	-14.1%	-5.5%	-6.1%
CCC1CCc2nc3sc(C(=O)Nc4ccc(C)cc4)c(N)c3cc2C1 (configuration not stated)	nt	nt	7.31µM*	nt	-14.0%	11.6µM*
O=c1c2ccccc2ncn1-c1ccc([N+](=O)[O-])cc1[N+](=O)[O-]	-10.6%	14.6µM*	18.4µM*	?	-3.6%	16.4µM*
Cc1ccc(C(=O)Nc2cccnc2)cc1[N+](=O)[O-]	21.0%	-1.0%	3.7%	-2.7%	2.1%	-13.8%
